Screens from PubChem.
Shown are actives, neighbours in structure and some others; about 3.3% of the full set was active somewhere.
NR3A LBD binder – modulators (binders) of human NR3A ligand-binding domain; NR3A LBD differential scanning fluorimetry, Tm shift; 0% = protein alone, 100% = glycine-bound protein; Tm shift relative to glycine control, % at 25 µM; 2.5% of 340,000 active;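 active = melting temperature shift of at least 10% of the positive control shift, at one fixed dose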
SUMO HTRF inh – blocks human SUMOylation mediated by UBC9 | P63279 | HTRF SUMOylation assay, SAE1/SAE2 + UBC9, in vitro | inhibition, % at 35 µM | 0.36% of 290,000 active; in the data active = inhibition above about 50%, passing the limit was not always enough; inconclusive = no clear call, values can overlap the other calls
HGIII-sPLA2 inh – Inhibits HGIII-sPLA2 liposome hydrolysis, primary screen; Q9NZ20; QFRET BODIPY PC-A2 liposome hydrolysis, fluorescence; inhibition, % at 12.2 µM; 0.56% of 370,000 active; AID 743126;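 active = inhibition above mean plus 3 SD of compounds lying within the high and low control bounds, cut at about 19% in these data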
Target sequence (Q9NZ20 whole entry, looked up): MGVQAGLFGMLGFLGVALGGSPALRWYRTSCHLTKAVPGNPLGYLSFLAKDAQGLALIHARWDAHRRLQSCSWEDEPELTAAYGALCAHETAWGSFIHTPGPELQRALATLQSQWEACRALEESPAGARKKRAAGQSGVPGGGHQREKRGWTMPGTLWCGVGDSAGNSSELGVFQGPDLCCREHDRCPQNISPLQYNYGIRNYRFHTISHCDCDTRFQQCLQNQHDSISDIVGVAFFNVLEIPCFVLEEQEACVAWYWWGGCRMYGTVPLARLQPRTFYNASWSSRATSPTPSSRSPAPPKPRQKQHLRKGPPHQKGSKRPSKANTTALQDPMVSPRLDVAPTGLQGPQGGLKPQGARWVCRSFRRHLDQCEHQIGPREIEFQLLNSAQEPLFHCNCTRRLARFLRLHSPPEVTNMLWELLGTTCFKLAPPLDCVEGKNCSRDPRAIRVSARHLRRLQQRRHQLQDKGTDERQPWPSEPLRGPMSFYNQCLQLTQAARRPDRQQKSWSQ
UBC13 inh – inhibitors of human UBC13 polyubiquitin chain formation; TR-FRET; inhibition, % at 20 µM; 0.47% of 330,000 active; AID 485273; in the data active = inhibition above about 45%, passing the limit was not always enough; inconclusive = no clear call, values can overlap the other calls
Large screens that a line does not name were inactive; ! = a repeat was not active.

Fc1ccc(Nc2ccnc(Nc3ccc(F)cc3)n2)cc1	NR3A LBD binder 55
COc1cc2c(cc1NC(=O)c1cccnc1)oc1ccccc12	NR3A LBD binder 20
Cc1cc([N+](=O)[O-])nn1CCCC(=O)Nc1sc2c(c1C(N)=O)CCCC2	NR3A LBD binder 17
O=C(/C=C/c1cc([N+](=O)[O-])ccc1OC(F)F)Nc1cccc(OC(F)F)c1	NR3A LBD binder 13
O=C(/C=C/c1cc([N+](=O)[O-])ccc1OC(F)F)Nc1cccc2ccccc12	NR3A LBD binder 13
O=S(=O)(c1ccccc1)c1cnn2c(C(F)(F)F)cc(-c3ccc(F)cc3)nc12	NR3A LBD binder 14
O=[N+]([O-])c1ccc(NN=Cc2cc(Br)ccc2O)nc1	NR3A LBD binder 31.3 (no result: SUMO HTRF inh, UBC13 inh)
CSc1ccc(NC(N)=S)cc1	none
C=CCn1c(COc2ccc(Cl)cc2)nnc1SCC(=O)c1ccc(-c2ccccc2)cc1	none (no result: NR3A LBD binder, SUMO HTRF inh, UBC13 inh)
O=C(Nc1cccc([N+](=O)[O-])c1)C1CC(=O)N(C2CCCCC2)C1 (stereo not given)	NR3A LBD binder 14
O=C(Nc1ccc(Cl)cc1)C1CCCN1S(=O)(=O)c1cccnc1 (stereo not given)	none (no result: NR3A LBD binder, SUMO HTRF inh, UBC13 inh)
N#Cc1c(-c2ccccc2)cc(-c2ccc(O)cc2)nc1N	NR3A LBD binder 15
O=C(/C=C/c1ccc([N+](=O)[O-])cc1)c1cccnc1	NR3A LBD binder 24
CC(COc1ccc(S(C)(=O)=O)cc1)CN1CCC(C(O)(c2ccccc2)c2ccccc2)CC1 (stereo not given)	none (no result: NR3A LBD binder, SUMO HTRF inh, UBC13 inh)
CC(CCc1ccccc1)NC(=O)COC(=O)c1cc(NS(=O)(=O)c2ccc(Cl)c([N+](=O)[O-])c2)ccc1O (stereo not given)	NR3A LBD binder 22.1
CC(C)(C)c1ccc(OCC(=O)N2CCN(C=O)CC2)cc1	NR3A LBD binder 18.3
COC(=O)/C=C1\SC(=Nc2ccccc2)NC1=O	none
Cc1cc(NC(=O)Nc2cccc(Cl)c2)n(-c2ccccc2)n1	none
O=c1ccn([C@@H]2O[C@H](CNCc3ccc(-c4cc(C(F)(F)F)ccc4Cl)o3)[C@@H](O)[C@H]2O)c(=O)[nH]1	NR3A LBD binder 17 (no result: SUMO HTRF inh, UBC13 inh)
Cc1cc(NC(=O)c2sc(Nc3cccc(C(F)(F)F)c3)nc2N)no1	NR3A LBD binder 20
CCn1c(SCC(=O)Nc2ccc(NC(=O)c3cccs3)cc2)nnc1-c1cccnc1	NR3A LBD binder 21.3
Fc1ccccc1-c1ccc(/C=N/Nc2nc3ccccc3[nH]2)o1	NR3A LBD binder 21.2, HGIII-sPLA2 inh 30.0
[O-][N+]1=c2ccc(Nc3ccccc3)cc2=NC12CCCCC2	SUMO HTRF inh 79 (no result: UBC13 inh)
Cc1cccc(CSc2nc(N)c(C#N)c(-c3cccs3)c2C#N)c1	NR3A LBD binder 13
CS(=O)(=O)N(CCc1ccccc1)CC(=O)NCc1ccccc1	NR3A LBD binder 36.1
COC(=O)[C@H](C(C)C)N(Cc1cn(Cc2ccccc2)nn1)S(=O)(=O)c1ccccc1Br	none (no result: NR3A LBD binder, SUMO HTRF inh, UBC13 inh)
O=C(c1ccccc1)C1CCN(c2ncnc3sccc23)CC1	none (no result: NR3A LBD binder, SUMO HTRF inh, UBC13 inh)
Cc1ccc(S(=O)(=O)NC(=O)COc2ccc([N+](=O)[O-])cc2)cc1	NR3A LBD binder 17.4
COC(=O)C1CCCN(C(=O)C2CCN(S(=O)(=O)c3ccccc3[N+](=O)[O-])CC2)C1 (stereo not given)	none (no result: NR3A LBD binder, SUMO HTRF inh, UBC13 inh)
COc1ccc(CCNC(=O)c2cc(C(=O)c3cc(Cl)ccc3O)cn(CCc3ccc(OC)cc3)c2=O)cc1	none
Cc1cc(NC(=O)/C=C/c2ccccc2Cl)n(-c2nc3ccccc3[nH]2)n1	NR3A LBD binder 16
O=C(COc1cccc([N+](=O)[O-])c1)NN1C(=O)c2ccccc2C1=O	NR3A LBD binder 546
COC(=O)[C@H](C(C)C)N(CCc1cn(Cc2ccc(C)cc2)nn1)S(=O)(=O)c1ccccc1Br	none (no result: NR3A LBD binder, SUMO HTRF inh, UBC13 inh)
Cc1ccccc1NC(=O)C[C@H]1CC[C@H]2[C@@H](COc3ccc(NC(=O)Nc4ccccc4)cc3C(=O)N2C)O1	none (no result: NR3A LBD binder, SUMO HTRF inh, UBC13 inh)
CCc1ccc2oc(=O)cc(CN3CCOCC3)c2c1	NR3A LBD binder 10
N#Cc1nc(-c2ccc(OCc3ccc(Cl)cc3)cc2)oc1NCCCn1ccnc1	NR3A LBD binder 17
CCC(=O)N[C@H]1C[C@@H]2O[C@@H](CO)CC[C@@H]2O[C@@H]1CCc1ccc(-c2cccc(OC)c2)cc1	none (no result: NR3A LBD binder, SUMO HTRF inh, UBC13 inh)
CN1C(=O)c2cc(NC(=O)Cc3cccs3)ccc2OC[C@@H]2O[C@@H](CC(=O)N[C@H]3CCN(Cc4ccccc4)C3)CC[C@@H]21	none (no result: NR3A LBD binder, SUMO HTRF inh, UBC13 inh)
CCCC(=O)Nc1nc2c(C)c(Cl)ccc2s1	none
CCOC(=O)[C@]12CCCC3=C1N(CCC3)C(=O)[C@@H](CC(=O)NCCCCc1ccccc1)C2	none (no result: NR3A LBD binder, SUMO HTRF inh, UBC13 inh)
Cc1ccc(N(CC(=O)Nc2ccc(-c3nc4ccc(C)cc4s3)cc2)S(C)(=O)=O)cc1	none
O=c1[nH]cc(N=Cc2cc([N+](=O)[O-])ccc2O)c(=O)[nH]1	none (no result: NR3A LBD binder, HGIII-sPLA2 inh)
